# TLR4 MyD88 comp: inhibitors of TLR4-MyD88 association in cells, primary screen, cell-based, HeLa CL3-4, BLA complementation, FRET ratio; actives 0.18% (n = 200,000); HeLa CL3-4 TLR4/MyD88 BLA complementation; AID 861, 2007; inhibition, % at 8.4 µM; in the data active = inhibition above about 25%;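 note: 0% = vehicle and 100% = reference inhibitor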
# Target sequence (O00206 whole entry, looked up): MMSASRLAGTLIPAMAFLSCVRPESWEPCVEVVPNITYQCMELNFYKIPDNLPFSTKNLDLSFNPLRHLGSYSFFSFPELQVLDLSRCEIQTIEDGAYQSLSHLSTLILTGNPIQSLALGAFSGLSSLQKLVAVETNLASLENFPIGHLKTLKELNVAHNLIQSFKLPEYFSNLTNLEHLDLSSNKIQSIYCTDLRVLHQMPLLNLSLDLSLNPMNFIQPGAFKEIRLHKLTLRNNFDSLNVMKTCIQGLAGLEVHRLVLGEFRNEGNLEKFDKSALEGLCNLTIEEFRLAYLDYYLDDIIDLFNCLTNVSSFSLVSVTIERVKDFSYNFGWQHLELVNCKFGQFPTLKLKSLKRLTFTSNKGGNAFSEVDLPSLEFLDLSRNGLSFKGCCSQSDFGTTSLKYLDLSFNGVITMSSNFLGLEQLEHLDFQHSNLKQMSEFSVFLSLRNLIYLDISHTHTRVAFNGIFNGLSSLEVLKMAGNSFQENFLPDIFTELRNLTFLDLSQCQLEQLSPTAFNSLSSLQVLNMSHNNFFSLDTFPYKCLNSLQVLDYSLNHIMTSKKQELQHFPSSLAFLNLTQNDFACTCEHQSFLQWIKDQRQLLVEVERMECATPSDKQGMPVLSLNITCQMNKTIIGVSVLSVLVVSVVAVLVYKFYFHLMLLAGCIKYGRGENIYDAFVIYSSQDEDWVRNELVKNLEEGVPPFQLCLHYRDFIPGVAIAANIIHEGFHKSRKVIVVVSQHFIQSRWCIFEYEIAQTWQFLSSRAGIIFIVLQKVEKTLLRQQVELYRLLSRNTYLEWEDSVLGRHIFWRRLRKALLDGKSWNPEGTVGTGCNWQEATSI
# Target sequence (Q99836 whole entry, looked up): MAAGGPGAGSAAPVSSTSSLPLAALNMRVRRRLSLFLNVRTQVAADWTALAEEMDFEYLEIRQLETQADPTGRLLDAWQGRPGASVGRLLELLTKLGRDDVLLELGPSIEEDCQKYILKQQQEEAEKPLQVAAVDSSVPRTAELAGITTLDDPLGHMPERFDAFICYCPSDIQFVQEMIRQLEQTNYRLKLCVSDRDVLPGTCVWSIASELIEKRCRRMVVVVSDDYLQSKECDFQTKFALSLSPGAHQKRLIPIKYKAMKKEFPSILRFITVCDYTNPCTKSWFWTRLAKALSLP
# HSF1 inhib: HSF1 inhibitors in luciferase reporter cells, primary screen, cell-based, NIH3T3, luminescence; NIH3T3-HGL HSE-luciferase, MG132-induced, luminescence 8 h; stronger effect = lower value; activity change, negative = inhibition, % at 7.5 µM (by protocol); actives 0.77% (n = 300,000); AID 2098, 2009;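 active = more than half of replicate wells show activity change below -50%, luminescence cut by over half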;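 note: luciferase reports HSF-1 transcriptional activity via heat shock element; 0% = median of DMSO wells and -100% = zero luminescence signal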
# HSF-1 act: HSF-1 activators, primary screen, NIH3T3-HGL cells, MG132 stress, luminescence, single point | actives 1.7% (n = 300,000) | activation, % at 9 µM | NIH3T3-HGL HSF-1 luciferase reporter, 8 h; 100% = twice DMSO control signal;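 active = mean replicate activation of at least 50% with a set share of replicates each reaching 50%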;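 note: 0% = median of the neutral control wells and 100% = twice that signal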
# TLR9-MyD88 inh: inhibitors of TLR9-MyD88 association in cells, primary screen, cell-based, CHO, BLA complementation, fluorescence; CCF4 FRET ratio; inhibition, % at 4.98 µM; actives 0.21% (n = 340,000);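 active = inhibition above the mean over all tested compounds plus 3 SD, cut at about 21% in these data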;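 note: 0% = DMSO only wells and 100% = clavulanate BLA inhibitor control wells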
# NOD2 RIPK2 PPI: NOD2-RIPK2 binding disruptors in cells, primary screen, fluorescence, CHO cells, BLA complementation | Receptor-interacting serine/threonine-protein kinase 2 (Homo sapiens), O43353 | CCF4 ratio | inhibition, % at 4.98 µM | actives 0.38% (n = 360,000) | AID 624267, 2012; in the data active = inhibition above about 21%;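 note: 0% = vehicle only and 100% = reference blocker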
# * = called active by the depositor; · = no result given. The list is not random: actives were taken first. Their share in the collection is about 2.4%.
SMILES,TLR4 MyD88 comp,HSF1 inhib,HSF-1 act,TLR9-MyD88 inh,NOD2 RIPK2 PPI
Cc1sc2ncnc(NCC(O)c3ccc([N+](=O)[O-])cc3)c2c1C (stereo not drawn),·,8.3,29.6,6.3,-3.4
Cc1cc(-c2nnc(CCC(=O)NC(C)c3cccc4ccccc34)o2)no1 (stereo not drawn),-17.6,-0.1,6.2,-9.5,3.5
CC(=O)c1c(N2CCN(CCO)CC2)nc(=S)n(-c2ccccc2)c1C,5.0,-64.3*,-71.6,-0.4,-18.6
CCOc1ccccc1C1N=C(c2ccc(OC)cc2)CC(c2ccccc2O)N1 (stereo not drawn),6.6,94.3,129.6*,10.3,12.4
NC(=O)c1ncn([C@@H]2O[C@H](CNCc3ccc(OCC(=O)Nc4ccccn4)cc3)[C@@H](O)[C@H]2O)n1,·,·,·,-5.7,6.3
Cc1ccc(NC(=O)COC(=O)c2ccc(S(=O)(=O)N3CCCC3)cc2)cc1,·,·,·,-2.4,-2.5
Cc1cccc(Nc2ccccc2C(=O)O)c1C,2.0,-6.8,-1.6,1.9,1.9
Cc1ccc(S(=O)(=O)NNC(=O)c2sc3nc(C)cc(C)c3c2-n2cccc2)cc1,6.1,29.8,73.0*,-3.0,2.7
CCCC[C@@H]1C[C@H]1[C@@H](NC(=O)c1ccco1)c1ccc(Cl)cc1,-3.2,-81.8*,-84.2,0.7,-2.4
NC1(C(=O)O)CCCCC1c1ccccc1 (stereo not drawn),·,·,·,1.6,-3.5
Clc1ccc(-c2ccc(CNCC3CCCO3)o2)cc1 (stereo not drawn),·,62.3,78.7*,-2.1,-1.0
C=CCOc1ccn(C)c(=O)n1,·,-54.5*,-63.9,2.6,-2.8
Clc1ccc(OCc2nc3ccccc3[nH]2)cc1,-10.5,42.8,77.3*,1.9,-12.8
Cn1nc([N+](=O)[O-])c(C(C#N)c2ccccn2)c(Cl)c1=O (stereo not drawn),-5.4,25.5,34.9,-2.4,9.0
Cc1ccc(C2Nc3ccc4ccccc4c3C3=C2C(=O)CC(C)(C)C3)o1 (stereo not drawn),-0.5,61.2,86.4*,-13.8,-8.8
COc1ccc(NC(=O)CN(C)C(=O)c2ccccc2Sc2ncnc3sc(C)c(C)c23)cc1,·,-6.0,13.5,-5.3,5.2
C[C@@H]1CC2=C(C(=O)OC(C)(C)O2)[C@H](c2ccc(Cl)cc2)O1,·,·,·,·,7.1
CCCCCCCNC(=O)c1cc(-c2ccncc2)nc2ccccc12,·,43.4,68.2*,-8.3,12.6
CCO/C(C)=N/Oc1cc(OC)cc(OC)c1,·,·,·,·,-2.8
N#CC(=C1CCCC1)c1nc(-c2cc3ccccc3oc2=O)cs1,-6.6,51.7,72.4*,-5.8,4.5
Cc1ccc(N2C=Nc3ccc(C)c4nc(C)cc2c34)cc1,4.2,-0.3,-7.9,1.2,6.1
O=C(COC(=O)c1ccc(S(=O)(=O)NCc2ccco2)cc1)Nc1ccccc1OC(F)F,7.3,49.2,102.6*,8.2,1.0
CCCCn1c(N)c(N(CCOC)C(=O)COC(=O)COc2ccc(CC)cc2)c(=O)[nH]c1=O,·,-0.6,-9.9,8.3,-13.9
Cc1cccc(NC(=O)c2onc3c2CCCC3)c1C,5.0,18.6,65.3*,-9.6,-0.7
O=C(Nc1cc(C(F)(F)F)ccc1N1CCOCC1)c1cccc(S(=O)(=O)N2CCOCC2)c1,·,·,·,4.6,-14.1
SMILES,TLR4 MyD88 comp,HSF1 inhib,HSF-1 act,TLR9-MyD88 inh,NOD2 RIPK2 PPI
Cc1ccc(NNC2CC(=O)N(c3cccc(Cl)c3)C2=O)cc1 (stereo not drawn),-7.8,·,·,7.5,2.5
COCCNC(=O)C1(C)CCCN(C(=O)c2ccc(OC)cc2OC)C1 (stereo not drawn),·,·,·,·,3.7
CCOC(=O)N1CCC(N2C(=O)c3ccccc3C2Nc2ccc3c(C)cc(=O)oc3c2)CC1 (stereo not drawn),-6.5,3.9,2.7,0.6,0.0
CC(C)(C)NC(=O)COC(=O)c1ccccc1OCC(=O)Nc1ccc(Br)cc1,6.0,39.5,68.6*,-4.9,12.6
CCc1ccc(/C=C\C(=O)N2CCCC2)cc1,·,11.4,6.8,-5.1,-5.1
O=C(Nc1cccc(S(=O)(=O)N2CCCCC2)c1)c1ccc([N+](=O)[O-])o1,23.1,55.6,73.5*,11.1,3.6
O=C(CCCc1ccccc1)NC12CC3CC(CC(C3)C1)C2,·,22.7,69.2*,0.5,-4.6
CCCS/C(N)=N/N=C/c1ccccc1O,1.5,13.3,55.8*,2.9,-15.2
COc1cc(/C=C2/CCC/C(=C\c3cc(O)c(OC)c(Cl)c3)C2=O)cc(Cl)c1O,0.1,168.1,204.1*,-2.7,-2.2
O=C(/C=C/c1ccc2c(c1)OCO2)Nc1nncs1,·,22.3,52.8*,·,-4.2
O=C1c2ccccc2C(=O)N1CC1CCCO1 (stereo not drawn),-5.7,-3.5,16.9,-3.7,-4.0
COc1cc(/C=C(\C#N)c2ccccn2)ccc1OCc1ccccc1,-13.1,15.3,22.2,-2.7,-2.1
CCOC(=O)CSC1=C(C#N)C(c2ccccc2C)C2=C(CCCC2=O)N1 (stereo not drawn),6.3,-85.2*,-89.4,-3.7,0.5
CCOC(=O)c1c(N)sc(C(=O)Nc2ccccc2F)c1C,-13.6,58.6,95.0*,-7.7,-1.1
Cc1ccc(N/C=C(/C#N)c2ccsc2)cc1,-1.2,26.3,53.2*,-12.3,-8.1
COc1ccc(C2CC3CC(c4ccccc4)N2O3)cc1 (stereo not drawn),-10.6,3.5,17.2,-9.7,11.3
c1ccc2c(C3=NNC(=NC4CCCCC4)SC3)c[nH]c2c1,-4.8,12.6,18.1,11.7,0.4
COc1ccc(/C=C2\OC(=O)c3c(OC)cccc32)cc1OC,8.8,38.6,75.9*,2.5,1.1
O=C(Cc1ccsc1)NCc1ccccc1F,·,0.1,7.9,0.6,-2.6
CC[C@@]1(C(=O)OC)N[C@H](CN(C)C(=O)C2CCCCC2)[C@@H]2C(=O)N(Cc3ccccc3)C(=O)[C@@H]21,·,·,·,-0.5,3.1
COC(=O)c1ccc2c(=O)n(CC3CCCO3)c(SCC(=O)Nc3ccccc3Cl)nc2c1 (stereo not drawn),0.0,4.7,16.3,-3.0,-5.6
Cc1ccc(C)c(C(=O)OCC(=O)NC(=O)NCc2ccccc2)c1,·,·,·,-7.8,0.8
CN(CC(=O)Nc1ccccc1Cl)C(=O)Cn1cnc2ccc(Cl)cc2c1=O,·,·,·,-1.9,-7.3
CN(Cc1ccccc1)C(=O)CCC1CCN(C(=O)CC2=CCCCC2)CC1,·,43.5,71.0*,-0.2,-4.6
O=C(CCC1CCN(C(=O)CC2=CCCCC2)CC1)NCc1ccc(F)cc1,·,·,·,-1.1,-8.0
SMILES,TLR4 MyD88 comp,HSF1 inhib,HSF-1 act,TLR9-MyD88 inh,NOD2 RIPK2 PPI
COc1cc(-c2nnc(-c3cccs3)o2)cc(OC)c1OC,-17.1,3.5,-5.0,-11.1,7.4
NC(=O)c1ccc(NC(=O)c2ccc(COc3ccc(F)cc3)o2)cc1,·,·,·,-4.0,-1.0
CC(C)Cc1ccc(/C=C/C(=O)N2CCCCC2)cc1,3.7,29.6,58.4*,2.9,2.5
COc1cc(/C=C/c2ccc3cccc(O)c3n2)cc(Cl)c1OC,·,67.8,71.8*,7.4,-3.0
CC1(c2ccccc2)CC2CC(c3ccccc3)N1O2 (stereo not drawn),4.5,64.0,123.8*,-1.5,4.5
CC(=O)c1ccc(N=C2C(=O)Nc3ccccc32)cc1,·,46.9,61.7*,-1.5,3.2
